{"source": "PubChem BioAssay AID588590", "about": "(National Center for Advancing Translational Sciences (NCATS), 2011)", "note": "In all, about 390,000 compounds went through this assay and about 4,000 (1%) were called active. Not shown: some 7% with an inconclusive outcome. This is one part of a sample in which actives are shown more often than they occur. The call rests on the fitted dose curve; in most records, active means well fitted inhibition curve with a large enough effect; inconclusive means small, poorly fitted or top-dose-only effect, or another doubt; inactive means no such curve, though single readings can be large or run the other way. Potency means the concentration at half of the fitted maximal effect."}
{"target": "DNA polymerase iota (Homo sapiens) (UniProt Q9UNA4)", "sequence (Q9UNA4 whole entry, looked up)": "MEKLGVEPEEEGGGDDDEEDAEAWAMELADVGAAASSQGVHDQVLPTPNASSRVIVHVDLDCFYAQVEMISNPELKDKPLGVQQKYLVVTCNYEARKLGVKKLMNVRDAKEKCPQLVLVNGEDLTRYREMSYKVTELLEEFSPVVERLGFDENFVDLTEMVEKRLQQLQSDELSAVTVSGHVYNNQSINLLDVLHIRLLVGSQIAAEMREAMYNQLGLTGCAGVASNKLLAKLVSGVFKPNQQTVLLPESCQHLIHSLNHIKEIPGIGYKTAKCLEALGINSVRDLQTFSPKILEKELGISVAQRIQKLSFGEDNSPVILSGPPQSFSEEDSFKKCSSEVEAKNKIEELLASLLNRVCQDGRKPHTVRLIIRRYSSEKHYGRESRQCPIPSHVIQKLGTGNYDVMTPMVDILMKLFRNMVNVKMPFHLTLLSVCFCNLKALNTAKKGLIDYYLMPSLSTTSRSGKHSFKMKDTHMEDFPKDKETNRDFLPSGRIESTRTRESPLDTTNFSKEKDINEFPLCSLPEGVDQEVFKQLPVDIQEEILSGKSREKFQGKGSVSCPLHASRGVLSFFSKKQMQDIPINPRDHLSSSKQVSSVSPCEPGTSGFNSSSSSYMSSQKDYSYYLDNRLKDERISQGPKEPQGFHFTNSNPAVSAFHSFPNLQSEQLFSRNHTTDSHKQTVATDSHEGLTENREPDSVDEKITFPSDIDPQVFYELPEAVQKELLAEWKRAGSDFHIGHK", "assay": "qHTS for Inhibitors of Polymerase Iota", "conditions": "Pol iota fluorescent replication assay, 10 min; series mostly up to 115 µM; activity, negative = inhibition: at the top concentration", "summary_of_the_method": "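Pol iota at 10 nM preincubated 15 min with compounds at room temperature; reaction started with fluorescent substrate, 50 nM final. Fluorescence read kinetically at 0 and 10 min; buffer-only wells as negative control.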"}
{"smiles": "COc1cccc(C(=O)NC2=NC(c3ccc(N(C)C)cc3)CC(=O)N2)c1", "note": "(centres undefined)", "activity, negative = inhibition": "11.2% (inactive)"}
{"smiles": "COCCCNC(=O)Cn1cc(/C=C(\\C#N)C(=O)N2CCN(c3ccccc3)CC2)c2ccccc21", "activity, negative = inhibition": "-9.17% (inactive)"}
{"smiles": "CCc1ccc(N2CC(C(=O)Nc3ccc(S(=O)(=O)Nc4nccs4)cc3)CC2=O)cc1", "note": "(centres undefined)", "activity, negative = inhibition": "7.88% (inactive)"}
{"smiles": "O=C1CCCC(O)=C1N=Nc1ccc2ncsc2c1", "Potency": "39.8 µM (active)"}
{"smiles": "C/C(=N\\Nc1ccccc1)c1cccs1", "activity, negative = inhibition": "14.5% (inactive)"}
{"smiles": "CC(C)Nc1nnc(SCC(=O)c2c[nH]c3ccccc23)s1", "activity, negative = inhibition": "16.3% (inactive)"}
{"smiles": "Cc1ccc(C)c(Nc2nnc(-c3ccc(C)c(S(=O)(=O)N4CCCCC4)c3)c3ccccc23)c1", "Potency": "89.1 µM (active)"}
{"smiles": "COc1ccc(NC(=O)CSc2nc(NS(=O)(=O)c3ccc(C)cc3)cc(=O)[nH]2)cc1", "activity, negative = inhibition": "8.29% (inactive)"}
{"smiles": "CC(C)C(=O)Nc1c2c(nn1-c1ccccc1)CSC2", "activity, negative = inhibition": "10.4% (inactive)"}
{"smiles": "COc1cccc(CNC(=O)c2nnn(CC(=O)Nc3cc(Cl)ccc3C)c2N)c1", "Potency": "50.1 µM (active)"}
{"smiles": "COc1cc2c(cc1OC)C(C(=O)Nc1cc(C)c(OC)c(C)c1)CC(=O)N2", "note": "(centres undefined)", "activity, negative = inhibition": "62.9% (inactive)"}
{"smiles": "Cc1csc[n+]1CCC1CCCCC1", "activity, negative = inhibition": "42.3% (inactive)"}
{"smiles": "O=C(CCc1nnc2ccc(NCc3ccco3)nn12)Nc1cc(F)ccc1F", "activity, negative = inhibition": "-12.4% (inactive)"}
{"smiles": "Cc1sc2nc(CSCC(=O)Nc3c(Cl)cccc3Cl)[nH]c(=O)c2c1C", "activity, negative = inhibition": "-1.49% (inactive)"}
{"smiles": "COc1cc(-c2n[nH]c(=S)n2Cc2ccccc2)cc(OC)c1OC", "activity, negative = inhibition": "45.3% (inactive)"}
{"smiles": "CC(NC(=O)c1ccc(N2CCNCC2)c([N+](=O)[O-])c1)C12CC3CC(CC(C3)C1)C2", "note": "(centres undefined)", "activity, negative = inhibition": "6.58% (inactive)"}
{"smiles": "COC(=O)c1scc(-c2ccccc2)c1S(=O)(=O)Nc1ccccc1", "activity, negative = inhibition": "2.13% (inactive)"}
{"smiles": "COc1c(O)cc2oc(-c3ccc(O)c(O)c3)cc(=O)c2c1O", "Potency": "7.94 µM (active)"}
{"smiles": "COc1cccc(NC(=O)N2CCN(C(=O)c3nsc4ccccc34)CC2)c1", "activity, negative = inhibition": "36.9% (inactive)"}
{"smiles": "CCOC(=O)c1c(NC(=O)Cc2coc3ccc(CC)cc23)sc2c1CCC2", "activity, negative = inhibition": "20.1% (inactive)"}
{"smiles": "COc1ccc(NC(=O)C2CCCN(S(=O)(=O)c3cccc4nonc34)C2)cc1Cl", "note": "(centres undefined)", "activity, negative = inhibition": "-4.75% (inactive)"}
{"smiles": "COc1ccc(-c2cc(-c3ccccc3)nc3c2COc2ccc(Cl)cc2-3)cc1", "activity, negative = inhibition": "16.9% (inactive)"}
{"smiles": "CCC(CC)C(=O)Nc1ccc(S(=O)(=O)Nc2nccs2)cc1", "activity, negative = inhibition": "111% (inactive)"}
{"smiles": "Cc1ccc(S(=O)(=O)c2cn(Cc3ccccc3)c3cc(N4CCCC4)c(F)cc3c2=O)c(C)c1", "activity, negative = inhibition": "-15.4% (inactive)"}
